# Experimental data: PubChem BioAssay
# Where “and” joins values, the source holds several entries; their conditions need not be identical. Equal values may be shown once. Some structures have more than one record in an assay (separate samples or runs), and their calls can disagree. Calls of active or inactive are those of the source.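 Rule for the calls, unless noted: active = inhibition at or above 50% relative to wild type and mutant plate controls; inactive = inhibition below 50%.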
# Columns and labels:
# [1] = inhibitors of mutant huntingtin aggregation, primary screen, imaging, exon1htt(103Q)mCFP cells, high-content imaging (AID 483;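 active = visual image review flags a hit and inhibition of aggregation exceeds 20%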;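 note: compound exposure lasted 3 days before fixation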;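 for nuclei count: percent of the per-plate median nuclei count of sample wells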); settings: exon1htt(103Q)mCFP cell line, aggregate imaging, at 2 µM; inhibition of aggregation: stronger effect = higher value; nuclei count: measured here: cell count, toxicity
# [2] = inhibitors of E-selectin induction by TNFa, primary screen, imaging, HUVEC, immunofluorescence, MLSMR starter and 10KST1 sets (AID 487;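 active = visually confirmed hit in the image check and inhibition above 20%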;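 for inhibition: signal is fraction of cell area covered by stained E-selectin grains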;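 for nuclei count: 100% = median nuclei count of all wells on the same plate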); settings: HUVEC TNFalpha-induced E-selectin immunofluorescence imaging, at 2 µM; inhibition: stronger effect = higher value; nuclei count: measured here: cell number, toxicity
# [3] = DUSP6 inhibitors restoring Erk phosphorylation by chemical complementation, primary imaging in DUSP6-transfected HeLa (AID 609;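 active = compounds giving at least 50% inhibition in the cell-based MKP-3 phosphatase rescue imaging test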;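 for inhibition: phospho-Erk level distribution per well compared with pooled transfected vehicle control wells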); settings: HeLa MKP-3 transfected, phospho-Erk imaging KS statistic, at 10 µM, cells stimulated with TPA for 15 min
# [4] = biological target: Dual specificity protein phosphatase 6 (Homo sapiens) (UniProt Q16828); assay: as above; settings: HeLa MKP-3 transfected, phospho-Erk imaging KS statistic; at 10 µM; stronger effect = higher value; cells stimulated with TPA for 15 min
# Sequence of Dual specificity protein phosphatase 6 (Homo sapiens) (Q16828 whole entry, looked up): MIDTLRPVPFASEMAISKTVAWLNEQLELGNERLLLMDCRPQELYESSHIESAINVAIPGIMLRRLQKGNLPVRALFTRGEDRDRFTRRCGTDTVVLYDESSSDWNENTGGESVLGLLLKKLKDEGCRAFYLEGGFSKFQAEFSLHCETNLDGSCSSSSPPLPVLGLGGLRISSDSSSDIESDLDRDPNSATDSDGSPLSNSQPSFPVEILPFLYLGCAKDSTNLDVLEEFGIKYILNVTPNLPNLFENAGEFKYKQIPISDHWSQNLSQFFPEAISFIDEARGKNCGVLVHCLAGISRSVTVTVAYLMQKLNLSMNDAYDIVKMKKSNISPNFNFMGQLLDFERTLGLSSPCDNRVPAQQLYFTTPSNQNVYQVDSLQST
# [5] = biological target: Voltage-gated potassium channel subunit beta-2 (Rattus norvegicus) (UniProt P62483); assay: KvBeta enzyme negative modulators, primary screen, biochemical, NADPH fluorescence (AID 622;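 active = fluorescence slope higher than the sample average by over 3 SD, cut at about -0.22 in these data, passing the limit was not always enough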;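 note: slope of raw intensity against log time taken from 70 to 1610 s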); settings: recombinant KvBeta, 4-cyanobenzaldehyde reduction, at 10 µM, stronger effect = higher value
# Sequence of Voltage-gated potassium channel subunit beta-2 (Rattus norvegicus) (P62483 whole entry, looked up): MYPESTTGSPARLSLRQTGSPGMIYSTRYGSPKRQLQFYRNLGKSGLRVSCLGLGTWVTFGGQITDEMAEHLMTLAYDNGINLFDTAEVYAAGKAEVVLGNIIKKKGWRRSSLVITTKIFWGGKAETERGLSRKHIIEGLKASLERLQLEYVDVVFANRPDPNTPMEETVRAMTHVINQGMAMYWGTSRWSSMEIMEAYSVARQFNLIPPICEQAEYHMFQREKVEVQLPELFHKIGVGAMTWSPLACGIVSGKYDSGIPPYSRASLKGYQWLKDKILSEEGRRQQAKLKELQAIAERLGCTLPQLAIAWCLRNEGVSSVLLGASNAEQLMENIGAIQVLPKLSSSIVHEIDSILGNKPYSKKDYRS
# [6] = biological target: Voltage-gated potassium channel subunit beta-2 (Rattus norvegicus) (UniProt P62483); assay: KvBeta positive modulators, primary screen, biochemical, NADPH fluorescence (AID 623;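 active = NADPH fluorescence slope more negative than the mean of all samples by about 3 SD, 99.7% confidence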;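 note: fluorescence intensity change per second fitted from 20 to 320 s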); settings: Recombinant KvBeta, NADPH fluorescence decrease slope, 10 min; at 10 µM; stronger effect = lower value
# [7] = biological target: Alpha-2C adrenergic receptor (Homo sapiens) (UniProt P18825); assay: modulators of alpha2C/GIRK thallium flux, primary screen, cell-based, HEK293 alpha2C/GIRK1/2 (AID 624;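 active = fluorescence slope after compound addition differing from the mean of all screened samples at 99.7% confidence, in either direction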;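 note: slope of fluorescence ratio to pre-addition baseline per second over 15 to 24 s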); settings: thallium flux BTC fluorescence, at 10 µM, actives lie on both sides
# Sequence of Alpha-2C adrenergic receptor (Homo sapiens) (P18825 whole entry, looked up): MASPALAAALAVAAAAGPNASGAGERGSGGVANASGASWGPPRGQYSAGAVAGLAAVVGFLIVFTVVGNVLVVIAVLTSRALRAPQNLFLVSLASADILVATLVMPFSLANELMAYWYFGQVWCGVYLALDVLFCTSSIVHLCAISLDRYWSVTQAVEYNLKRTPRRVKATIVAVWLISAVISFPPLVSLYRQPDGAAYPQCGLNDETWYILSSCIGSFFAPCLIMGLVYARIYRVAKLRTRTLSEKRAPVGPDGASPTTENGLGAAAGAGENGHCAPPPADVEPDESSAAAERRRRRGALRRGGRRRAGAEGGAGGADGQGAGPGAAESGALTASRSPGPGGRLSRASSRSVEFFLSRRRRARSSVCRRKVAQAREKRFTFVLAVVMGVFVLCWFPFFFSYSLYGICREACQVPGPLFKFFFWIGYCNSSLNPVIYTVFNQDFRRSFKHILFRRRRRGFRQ
# [8] = inhibitors of larval lipid processing in zebrafish, primary screen, whole organism, PED6 fluorescence, gall bladder and intestine (AID 686;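 active = a full or partial loss of lipid-probe fluorescence in the fish gall bladder, intestine or both, judged by eye; inactive = no fluorescence loss, or compound toxic to the fish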;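 note: larvae 5 to 7 days old with five fish per well; signal comes from phospholipase A2 cleavage of quenched PED6 carried via bile; overnight exposure to compound and PED6 before scoring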); settings: Zebrafish larvae PED6 lipid processing, fluorescence scoring; screened at 20 µM (by protocol)
# [9] = inhibitors of Chlamydomonas gravitaxis, primary screen, whole organism, Chlamydomonas reinhardtii, WT vs cilia-less mutant, absorbance, 96-well (AID 463189); settings: OD600 absorbance, 2 days, at 10 µM, stronger effect = higher value;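 note: 0% = wild type cc124 cells in DMSO and 100% = ciliumless bld1 mutant cells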
# [10] = inhibitors of Sendai virus-induced IRF3 signaling, primary screen, TLR/RLR signaling modifier project, cell-based, Sendai virus stimulus, luciferase, 10K MLSCN set (AID 602276;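 active = inhibition at or above 50% at 10 µM; inactive = inhibition below 50%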;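 note: firefly luciferase from ISG56 promoter only with Renilla not read in this screen; 0% = Sendai virus plus DMSO and 100% = medium plus DMSO without virus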); settings: HEK293 RL24 IRF3 luciferase reporter, at 10 µM, stronger effect = higher value
# [11] = inhibitors of poly I:C-induced TLR3 signaling, primary screen, cell-based, poly I:C stimulus, luciferase, 10K MLSCN set (AID 602277;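 active = inhibition of the reporter signal at or above 50%; inactive = inhibition below 50%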); settings: HEK293-TLR3 RL24 IRF3 luciferase reporter, at 10 µM, stronger effect = higher value
# [12] = biological target: Muscarinic acetylcholine receptor M4 (Homo sapiens) (UniProt P08173); assay: compounds altering M4/GIRK thallium flux, either direction, primary screen, M4 allosteric agonist project, cell-based, HEK293 M4/GIRK, BTC-AM (AID 625;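 active = fluorescence slope after compound addition differing from the mean of all tested samples at 99.7% confidence, mostly higher but some lower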;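 note: thallium influx through GIRK channels coupled to M4 in HEK293 cells with BTC-AM dye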); settings: at 10 µM, actives lie on both sides
# Sequence of Muscarinic acetylcholine receptor M4 (Homo sapiens) (P08173 whole entry, looked up): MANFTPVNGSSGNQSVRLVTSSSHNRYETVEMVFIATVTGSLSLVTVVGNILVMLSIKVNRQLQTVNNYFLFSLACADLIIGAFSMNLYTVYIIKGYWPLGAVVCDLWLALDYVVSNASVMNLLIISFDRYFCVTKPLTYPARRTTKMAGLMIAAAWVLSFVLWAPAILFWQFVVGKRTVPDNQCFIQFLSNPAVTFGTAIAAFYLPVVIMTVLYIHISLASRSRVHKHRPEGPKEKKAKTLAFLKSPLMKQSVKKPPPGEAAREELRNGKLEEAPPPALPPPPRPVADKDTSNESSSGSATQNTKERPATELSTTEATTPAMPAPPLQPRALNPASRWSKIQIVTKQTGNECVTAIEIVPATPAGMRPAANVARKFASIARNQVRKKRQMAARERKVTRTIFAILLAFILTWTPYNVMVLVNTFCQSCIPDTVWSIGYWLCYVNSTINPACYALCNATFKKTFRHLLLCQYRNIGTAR
# [13] = measured here: cell density z-score
# [14] = measured here: nuclear c-Myc green intensity z-score
# [15] = measured here: nuclear pErk red intensity z-score, stronger effect = higher value
SMILES,inhibition of aggregation [1],nuclei count [1] [%],inhibition [2],nuclei count [2] [%],"z-score [3, 13]","z-score [3, 14]","z-score [3, 15]",inhibition [4],fluorescence slope [5],NADPH fluorescence slope [6],slope [7],outcome [8],inhibition [9],inhibition [10],inhibition [11],fluorescence slope [12]
CN1Cc2c(N)cccc2C(c2ccccc2)C1 (centres undefined),5.1% (inactive),95.3,-73% (inactive),131,-0.942,0.0925,1.7,3.45% (inactive),-0.505 (inactive),-5.7e-05 (inactive),0.00524 (inactive),inactive,70.5% (active) and 60.3% (active),9.51% (inactive),22.5% (inactive),
CCN1CCN(C(=O)N[C@@H](C(=O)N[C@@H]2C(=O)N3[C@@H]2SC(C)(C)[C@@H]3C(=O)O)c2ccccc2)C(=O)C1=O,2.8% (inactive),97.2,-1.2% (inactive),101,-0.734,-0.264,-1.18,5.42% (inactive),-0.465 (inactive),-4.7e-05 (inactive),0.0054 (inactive),inactive,-8.35% (inactive),6.7% (inactive),14.4% (inactive),
CCOC(=O)C1=C(C)NC(C)=C(C(=O)OC)C1c1cccc([N+](=O)[O-])c1 (centres undefined),-10.5% (inactive),97.3,-50.3% (inactive),103,1.1,0.446,0.0067,19% (inactive),-0.475 (inactive),-2e-05 (inactive),0.00369 (inactive),,5.78% (inactive) and 6.95% (inactive),12.9% (inactive),43.8% (inactive),
Cn1c(=O)c2c(ncn2CC(O)CO)n(C)c1=O (centres undefined),15% (inactive),90,-81.8% (inactive),127,0.192,-0.712,0.659,3.59% (inactive),-0.438 (inactive),4.1e-05 (inactive),0.00483 (inactive),inactive,8.88% (inactive),12.6% (inactive),29.1% (inactive),
CCCCNC(=O)NS(=O)(=O)c1ccc(C)cc1,10.9% (inactive),99.2,-56.6% (inactive),107,0.542,-0.348,-1.78,9.37% (inactive),-0.454 (inactive),3.1e-05 (inactive),0.00531 (inactive),inactive,7.5% (inactive) and 29.4% (inactive),-6.27% (inactive),5.7% (inactive),
CC(COc1ccccc1)N(CCCl)Cc1ccccc1 (centres undefined),3.6% (inactive),91.3,-41.5% (inactive),106,0.673,0.156,-1.5,3.59% (inactive),-0.458 (inactive),-8e-05 (inactive),0.00427 (inactive),inactive,-4.83% (inactive) and 76.9% (active),4.33% (inactive),22.7% (inactive),
COc1ccc2c(c1)c(CC(=O)O)c(C)n2C(=O)c1ccc(Cl)cc1,-23.8% (inactive),104,-69% (inactive),122,0.752,-1.27,-0.74,16.8% (inactive),-0.474 (inactive),-6.7e-05 (inactive),0.00463 (inactive),inactive,2.25% (inactive) and -4% (inactive),9.52% (inactive),22.4% (inactive),
Cc1ncc([N+](=O)[O-])n1CCO,7.7% (inactive),76.5,-67% (inactive),110,0.289,-1.84,1.07,-5.24% (inactive),-0.491 (inactive),-8.5e-05 (inactive),0.00488 (inactive),inactive,1.99% (inactive),8% (inactive),25.4% (inactive),
COC(=O)Nc1nc2ccc(C(=O)c3ccccc3)cc2[nH]1,-1.2% (inactive),34.6,-48.7% (inactive),112,1.8,-0.197,-0.901,21.2% (inactive),-0.437 (inactive),-9.9e-05 (inactive),0.0038 (inactive),inactive,-3.25% (inactive),17.6% (inactive),46.8% (inactive),
CC(=O)N[C@@H](CS)C(=O)O,7.3% (inactive),104,-49.2% (inactive),120,0.131,-1.67,0.657,1.48% (inactive),-0.543 (inactive),-3.7e-05 (inactive),0.0055 (inactive),inactive,3.13% (inactive) and -2.25% (inactive),11.9% (inactive),21% (inactive),
CN(C)CCCC1(c2ccc(F)cc2)OCc2cc(C#N)ccc21 (centres undefined),-40.9% (inactive),103,-57.3% (inactive),141,-1.47,-1.41,2.05,-9.66% (inactive),-0.453 (inactive),1.8e-06 (inactive),0.00413 (inactive),inactive,8.33% (inactive) and 1.25% (inactive),1.82% (inactive),18.9% (inactive),
Cc1cccc(N2CN=c3s/c(=C\c4ccncc4)c(=O)n3C2)c1,13.2% (inactive),99.6,-56.6% (inactive),121,-0.505,-1.69,1.18,-10.5% (inactive),-0.334 (inactive),5.8e-06 (inactive),0.00412 (inactive),inactive,22.1% (inactive),10.3% (inactive),-3.47% (inactive),
O=c1[nH]c(=O)n([C@H]2C[C@H](O)[C@@H](CO)O2)cc1F,-11.9% (inactive),10.3,-47% (inactive),116,0.0804,0.765,-0.71,3.59% (inactive),-0.533 (inactive),-5.3e-05 (inactive),0.00542 (inactive),inactive,-13.9% (inactive),-38.5% (inactive),15.4% (inactive),
O=C1CCc2cc(OCCCCc3nnnn3C3CCCCC3)ccc2N1,14.7% (inactive),106,-114% (inactive),136,0.404,-0.117,-0.524,27.1% (inactive),-0.456 (inactive),-6.4e-05 (inactive),0.00334 (inactive),inactive,3.02% (inactive) and 2.15% (inactive),-3.33% (inactive),20.5% (inactive),
COc1ccc(CN(CCN(C)C)c2ccccn2)cc1,-1.2% (inactive),105,-37.9% (inactive),113,-0.442,-0.558,1.54,3.45% (inactive),-0.507 (inactive),9.4e-06 (inactive),0.00533 (inactive),inactive,3.64% (inactive) and 20.5% (inactive),16.8% (inactive),30.1% (inactive),
CC(=O)Oc1ccc(C(c2ccc(OC(C)=O)cc2)c2ccccn2)cc1,-12.4% (inactive),99.8,-68.3% (inactive),100,-0.73,0.784,0.224,5.79% (inactive),-0.45 (inactive),-2.1e-05 (inactive),0.00425 (inactive),inactive,19.6% (inactive),12.5% (inactive),40.9% (inactive),
CN(C)CCOC(C)(c1ccccc1)c1ccccn1 (centres undefined),21.5% (inactive),111,-17.5% (inactive),132,-0.381,0.211,-0.829,33% (inactive),-0.52 (inactive),2.3e-06 (inactive),0.00491 (inactive),inactive,-2.11% (inactive) and -8.4% (inactive),2.29% (inactive),19.2% (inactive),
CCOC(=O)c1cc2c(=O)n3cccc(C)c3nc2n(CCc2ccccc2)c1=N,-9% (inactive),86.6,-145% (inactive),116,-0.746,0.0077,0.78,-16.8% (inactive),-0.42 (inactive),-2e-05 (inactive),,inactive,150% (active),12% (inactive),28.5% (inactive),0.00314 (inactive)
NS(=O)(=O)c1cc2c(cc1C(F)(F)F)NCNS2(=O)=O,0% (inactive),106,-96.4% (inactive),114,-1.02,0.57,-0.708,3.45% (inactive),-0.444 (inactive),-4.4e-05 (inactive),0.00463 (inactive),inactive,-11.3% (inactive),5.25% (inactive),24.3% (inactive),
